In all, about 340,000 compounds went through this assay and about 2,100 (0.62%) were called active.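 Rule for the calls: active = first-screen hits whose inhibition reached a set limit at any dose in the follow-up dose series; inconclusive = inhibition above the set first-screen limit but never retested; inactive = the rest.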 The list is a sample of the results. Results with a measured potency or affinity are listed apart.
Molecular target: Rac GTPase-activating protein 1 (Homo sapiens) (UniProt Q9H0H5)
Test: blockers of MgcRacGAP-driven Rac1 GTP hydrolysis – biochemical, ADP Hunter fluorescence, primary and confirmatory, confirmation (AID 624330);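 note: fluorescence reports GDP produced by GAP-driven GTP hydrolysis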
Details: MgcRacGAP-stimulated Rac1 GTP hydrolysis, at 30 µM, active compounds read high, GST-tagged Rac1 F28L mutant substrate

Rac GTPase-activating protein 1 (Homo sapiens), sequence (Q9H0H5 whole entry, looked up): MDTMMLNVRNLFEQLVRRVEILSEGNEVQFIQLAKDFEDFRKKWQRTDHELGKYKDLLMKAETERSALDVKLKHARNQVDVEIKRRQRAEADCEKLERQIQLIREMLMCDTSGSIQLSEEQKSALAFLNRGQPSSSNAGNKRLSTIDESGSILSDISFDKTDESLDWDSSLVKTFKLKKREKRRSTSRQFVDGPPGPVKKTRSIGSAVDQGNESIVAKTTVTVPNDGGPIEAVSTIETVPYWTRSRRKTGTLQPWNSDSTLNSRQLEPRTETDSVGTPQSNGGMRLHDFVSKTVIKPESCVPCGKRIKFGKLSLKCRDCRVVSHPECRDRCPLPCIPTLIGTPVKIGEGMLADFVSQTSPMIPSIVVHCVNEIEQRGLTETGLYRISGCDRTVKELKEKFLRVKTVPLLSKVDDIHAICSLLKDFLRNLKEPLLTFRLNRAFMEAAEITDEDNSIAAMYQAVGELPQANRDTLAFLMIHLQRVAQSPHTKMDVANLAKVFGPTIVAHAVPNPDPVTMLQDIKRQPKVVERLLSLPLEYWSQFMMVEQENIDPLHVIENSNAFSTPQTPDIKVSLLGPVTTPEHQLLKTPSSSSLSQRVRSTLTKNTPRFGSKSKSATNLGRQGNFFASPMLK

inhibition, inactive:
CCOc1ccc(OCC(O)CNC2CCN(Cc3ccccc3)CC2)cc1 (stereo not drawn) 7.46%
OC(CNCCc1ccccc1)COc1ccc(OCC(O)CNCCc2ccccc2)cc1 (stereo not drawn) 8.04%
COc1ccc(CNCC(O)COc2ccc(C(C)(C)c3ccccc3)cc2)cc1 (stereo not drawn) 26.6%
CC(C)(c1ccccc1)c1ccc(OCC(O)CN2CCCC2)cc1 (stereo not drawn) 9.77%
CCCCCC(=O)C(=O)c1ccc(O)cc1O -2.38%
O=C(NNC(=O)c1cccnc1)NC1CCCCC1 7.92%
CSc1cccc(NS(=O)(=O)c2cc(Br)cnc2N)c1 -1.74%
O=C(Nc1ccc(N2CCCCC2)cc1)c1ccccc1 36.6%
CC(=O)N1CCN(c2ccc(NC(=O)c3ccccc3C)cc2)CC1 9.24%
O=C(Nc1ccc(N2CCCCC2)cc1)c1ccc(F)cc1 4.29%
O=C(Nc1ccc(N2CCCCCC2)cc1)c1ccccc1Cl 20.3%
CC(c1ccncn1)N(C)C(=O)c1ccc2oc(Cc3ccccc3)nc2c1 (stereo not drawn) 6.98%
CC1CCCCC1NC(=O)CN(C)S(=O)(=O)c1cccc2nsnc12 (stereo not drawn) 9.08%
COc1ccc(/C=N/NC(=O)C(=O)N2CCCCCC2)cc1O 11.9%
S=C(NCc1ccco1)N/N=C/c1ccc(Cl)cc1 17.1%
CCCOc1ccc(/C=N/NC(=O)CN2CCCCC2)cc1OCC 0.56%
COc1ccc(/C=N/NC(=O)C(=O)N2CCCC2)cc1OC 7.5%
CCOc1ccc(/C=N/NC(=O)CN2CCCCC2)cc1OCC 10.1%
S=C(NCc1ccco1)N/N=C/c1ccncc1 2.98%
COc1cc(/C=N/NC(=S)NCC2CCCO2)cc(OC)c1OC (stereo not drawn) 7.93%
COc1ccc(/C=N/NC(=S)NCC2CCCO2)cc1 (stereo not drawn) 5.53%
Cc1ccc(C2CN(CCC(N)=O)C(=O)CO2)cc1 (stereo not drawn) 3.49%
CC1CCCCC1NC(=O)CCCCCn1c(=S)[nH]c2ccsc2c1=O (stereo not drawn) 6.67%
CC1=C([N+](=O)[O-])C(c2ccccc2C(F)(F)F)NC(=O)N1C (stereo not drawn) 2.05%
COc1ccc2c(C)cc(SCC(=O)NC3CCCCC3)nc2c1 3.25%
O=C(CN1C(=O)COc2ccccc21)N1CCc2ccccc2C1 2.34%
O=C(NCCc1csc(-c2ccccc2)n1)c1ccc(Br)o1 9.81%
O=C(COC(=O)c1ccc(F)c(S(=O)(=O)N2CCOCC2)c1)NCc1ccc(Cl)cc1 -1.94%
N#CCCn1cc(C(=O)Nc2ccc([N+](=O)[O-])cc2)c(-c2cccs2)n1 4.36%
C[C@@H]1CN([C@H](C)CO)C(=O)c2cc(Br)cnc2O[C@@H]1CN(C)C(=O)c1ccccc1 14.7%
Cn1c(=O)cc(OCCCC(=O)NCCCN2CCN(Cc3ccccc3)CC2)c2ccccc21 2.96%
COc1cc(/C=N/NC(=O)C(=O)NCC2CCCO2)cc(Cl)c1O (stereo not drawn) 21.6%
O=C(N/N=C/c1cccc(O)c1)C(=O)N1CCCCCC1 0.3%
O=C(NCC1CCCO1)C(=O)N/N=C/c1ccc(O)c(Cl)c1 (stereo not drawn) 26.7%
C=CCOc1ccc(/C=N/NC(=O)C(=O)N2CCCCCC2)cc1OC 2.52%
CCN(Cc1nc(-c2ccc(C)cc2)no1)C(=O)c1ccco1 2.23%
Cc1nnc(NC(=O)CSc2ccccc2N)s1 6.42%
CCOc1cccc2cc(C(=O)N3CCOCC3)c(=O)oc12 5.1%
O=C(Cn1cccc1C(=O)c1ccccc1)NCc1cccnc1 14.8%
O=C(CSc1nc2ccccc2[nH]1)Nc1c(F)c(F)c(F)c(F)c1F 1.98%
COc1ccccc1S(=O)(=O)Cc1ccc(C(=O)NC2CCCCC2)o1 5.84%
COc1cc(CN2CCCCCC2)cc(Br)c1O 15.4%
COc1cc(CN2CCC(C(=O)NC3CCCC3)CC2)cc(OC)c1O 23.1%
CCOC(=O)C1CCN(Cc2ccc(O)c(OC)c2)CC1 27.4%
CCOc1cc(CN2CCC(N3CCC(C(=O)NC4CC4)CC3)CC2)ccc1O 17.9%
COc1cc(CN2CCC(C(=O)N3CCCC(C)C3)CC2)cc(OC)c1O (stereo not drawn) 26.8%
COc1ccc(CN2CCC(C(=O)N3CCCC(C)C3)CC2)cc1OC (stereo not drawn) 12.3%
COCc1cc(C(C)=O)ccc1OCC(=O)Nc1ccc(NC(C)=O)cc1 1.37%
CC(NC(=O)c1ccc(Br)o1)c1ccccc1 (stereo not drawn) 7.96%
CCC(=O)N(CCc1ccccc1)Cc1cc2cc3c(cc2[nH]c1=O)OCO3 8.92%
N#CC(=Cc1ccccn1)c1nc(-c2ccc(Cl)cc2)cs1 6.28%
Cc1ccc(C(=O)NCC(=O)NCC(=O)OCc2ccc(Cl)cc2)cc1 8.02%
O=C(CCCn1c(=O)[nH]c2ccccc2c1=O)NCCSCc1ccccc1 -5.64%
Cn1c(=O)[nH]c2c(cnn2C)c1=O -2.19%
CCCn1c(N)c(Br)c(=O)[nH]c1=O 12.3%
Cn1nnnc1SCCNC(=O)C1CCC(=O)N(Cc2ccccc2F)C1 (stereo not drawn) 11%
Cc1cc(Nc2cccc([N+](=O)[O-])c2)c2ccccc2n1 13.8%
Cc1cc(Nc2ccc([N+](=O)[O-])cc2)c2ccccc2n1 4.06%
O=C(c1cccc(S(=O)(=O)N2CCc3ccccc32)c1)N1CCN(CCO)CC1 1.12%
O=C(NNc1c2ccccc2nc2ccccc12)c1ccccc1Cl 8.54%
O=C(NNc1c2ccccc2nc2ccccc12)c1ccccc1O 9.79%
Cc1ccc(S(=O)(=O)NCC(=O)N(CC2CCCO2)C(C(=O)NC2CCCC2)C(C)C)cc1 (stereo not drawn) -2.26%
N#CCCN1CCn2c1nc1ccccc12 7.51%
N#CCCN1CCN(CCC#N)C1=S -2.38%
COc1ccc(Cc2nc3c4c(ncn3n2)Oc2c(ccc3ccccc23)C4c2ccc(OC)c(OC)c2)cc1 (stereo not drawn) 0.4%
COc1cccc(-c2nnc(NC(=O)CCS(=O)(=O)c3ccc(F)cc3)o2)c1 9.6%
OCC[C@H]1C[C@H](O)[C@@H](O)[C@]2(CCCc3ccccc3O2)O1 6.49%
CC(NC(=O)N(Cc1ccccc1)Cc1ccc2c(c1)OCO2)(C(F)(F)F)C(F)(F)F -1.55%
CC(C)(C)N(Cc1ccccc1)C(=O)COC(=O)/C=C/c1ccc2c(c1)OCO2 7.28%
CSc1cccc(NC(=O)COC(=O)C2CCN(S(=O)(=O)c3ccccc3)CC2)c1 3.95%
CC[C@H]1CN2CCc3cc(OC)c(OC)cc3[C@@H]2C[C@@H]1C[C@H]1NCCc2cc(OC)c(OC)cc21 -1.46%
CC[C@H]1CN2CCc3cc(OC)c(OC)cc3C2C[C@@H]1C[C@H]1NCCc2cc(OC)c(OC)cc21 (stereo partly drawn) 5.06%
Oc1cccc(NC(=S)N=Nc2c(O)[nH]c3ccc(Br)cc23)c1 21.1%
Cc1ccc(NC(=S)N=Nc2c(O)[nH]c3ccccc23)cc1 9.95%
Oc1[nH]c2ccc(Br)cc2c1N=NC(=S)Nc1ccc(F)cc1 2.02%
COc1ccc(NC(=S)N=Nc2c(O)[nH]c3ccccc23)cc1 19.4%
CC(=O)n1cc(/C=N/NC(=O)c2ccc([N+](=O)[O-])cc2)c2ccccc21 7.25%
CCOC(=O)c1ccc(NC(=S)N(CCCN2CCCC(C)C2)Cc2ccco2)cc1 (stereo not drawn) 3.37%
Cc1ccc(-c2cc3c(nn2)-c2ccccc2C3=O)cc1 11.8%
CC1CCC2(CC1)NC(=O)N(CC(=O)Nc1cccc(S(=O)(=O)N3CCCC3)c1)C2=O (stereo not drawn) 4.59%
CCOc1ccc(-n2nc(C(=O)NC3CCCCC3)c3ccccc3c2=O)cc1 -4.66%
Nc1nc(N)c2nc(-c3ccccc3)c(N)nc2n1 4.54%
Nc1[nH]c(=S)nc2nc(-c3ccccc3)c(-c3ccccc3)nc12 9.86%
COCC1CCCCC1OS(N)(=O)=O (stereo not drawn) 10.2%
Nc1ccc(Cc2ccc(N)c(C(=O)O)c2)cc1C(=O)O 7.39%
Nc1ccc(Cc2ccc(N)c(O)c2)cc1O -7.75%
N#Cc1cc(C(=O)Cc2ccccc2)c[nH]1 -3.54%
COc1cccc(C(=O)C2CCCN(C(=O)c3ccc(C#CC(C)(C)O)cc3)C2)c1 (stereo not drawn) 1.51%
COc1ccc(C(=O)N2c3ccccc3CC2C)cc1OC (stereo not drawn) 3.63%
O=C(c1ccc([N+](=O)[O-])cc1)N1CCCC1 13.8%
O=C(c1ccc(F)cc1)N1CCN(C2CCC(c3ccccc3)CC2)CC1 (stereo not drawn) 12.1%
CC1CCCC(N2CCN(C(=O)c3ccc(F)cc3)CC2)C1 (stereo not drawn) 19.6%
COc1cc(OC)cc(C(=O)N2CCN(C3CCCCC3)CC2)c1 19.9%
O=C(c1ccccc1)N1CCN(C2CCCCCC2)CC1 25.4%
O=C(c1ccccc1)N1CCN(C2CCCCC2)CC1 44.8%
O=C(c1ccc(F)cc1)N1CCC(N2CCCCCC2)CC1 11%
COc1cccc(C(=O)N2CCN(C3CCC(c4ccccc4)CC3)CC2)c1 (stereo not drawn) 14.9%
COc1ccc(-n2c(SC3CCOC3=O)nc3ccccc3c2=O)cc1OC (stereo not drawn) 7.23%

From PubChem BioAssay AID624330 (Southern Research Specialized Biocontainment Screening …, 2012)
